A number with no mark means an inactive call. The source made the active and inactive calls. Rule as the data show it, unless noted: active = inhibition above about 36%; inactive = the rest.
How the values were obtained:
[1] = tested on: transactivating tegument protein VP16 (Human herpesvirus 1); assay: compounds suppressing VP16-driven luciferase signal – cell-based, luminescence, single concentration, counter-screen for SRC2 inhibitor project (AID 652007); details: cell-based VP16 transactivation luciferase reporter, at 8.9 µM, active compounds read high
[2] = target: Nuclear receptor coactivator 2 (Homo sapiens) (UniProt Q15596); assay: inhibition of GAL4-SRC2 driven luciferase expression – cell-based, luminescence, HEK293, triplicate, confirmation (AID 652008;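 active = mean inhibition above 46.5%, the solvent-only control mean plus 3 SD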;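 also: 0% = DMSO-treated cells and 100% = Gossypol at 36 µM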); details: HEK293 GAL4-SRC2 luciferase reporter, at 8.9 µM, active compounds read high
Sequence of Nuclear receptor coactivator 2 (Homo sapiens) (Q15596 whole entry, looked up, the tested form may be a part): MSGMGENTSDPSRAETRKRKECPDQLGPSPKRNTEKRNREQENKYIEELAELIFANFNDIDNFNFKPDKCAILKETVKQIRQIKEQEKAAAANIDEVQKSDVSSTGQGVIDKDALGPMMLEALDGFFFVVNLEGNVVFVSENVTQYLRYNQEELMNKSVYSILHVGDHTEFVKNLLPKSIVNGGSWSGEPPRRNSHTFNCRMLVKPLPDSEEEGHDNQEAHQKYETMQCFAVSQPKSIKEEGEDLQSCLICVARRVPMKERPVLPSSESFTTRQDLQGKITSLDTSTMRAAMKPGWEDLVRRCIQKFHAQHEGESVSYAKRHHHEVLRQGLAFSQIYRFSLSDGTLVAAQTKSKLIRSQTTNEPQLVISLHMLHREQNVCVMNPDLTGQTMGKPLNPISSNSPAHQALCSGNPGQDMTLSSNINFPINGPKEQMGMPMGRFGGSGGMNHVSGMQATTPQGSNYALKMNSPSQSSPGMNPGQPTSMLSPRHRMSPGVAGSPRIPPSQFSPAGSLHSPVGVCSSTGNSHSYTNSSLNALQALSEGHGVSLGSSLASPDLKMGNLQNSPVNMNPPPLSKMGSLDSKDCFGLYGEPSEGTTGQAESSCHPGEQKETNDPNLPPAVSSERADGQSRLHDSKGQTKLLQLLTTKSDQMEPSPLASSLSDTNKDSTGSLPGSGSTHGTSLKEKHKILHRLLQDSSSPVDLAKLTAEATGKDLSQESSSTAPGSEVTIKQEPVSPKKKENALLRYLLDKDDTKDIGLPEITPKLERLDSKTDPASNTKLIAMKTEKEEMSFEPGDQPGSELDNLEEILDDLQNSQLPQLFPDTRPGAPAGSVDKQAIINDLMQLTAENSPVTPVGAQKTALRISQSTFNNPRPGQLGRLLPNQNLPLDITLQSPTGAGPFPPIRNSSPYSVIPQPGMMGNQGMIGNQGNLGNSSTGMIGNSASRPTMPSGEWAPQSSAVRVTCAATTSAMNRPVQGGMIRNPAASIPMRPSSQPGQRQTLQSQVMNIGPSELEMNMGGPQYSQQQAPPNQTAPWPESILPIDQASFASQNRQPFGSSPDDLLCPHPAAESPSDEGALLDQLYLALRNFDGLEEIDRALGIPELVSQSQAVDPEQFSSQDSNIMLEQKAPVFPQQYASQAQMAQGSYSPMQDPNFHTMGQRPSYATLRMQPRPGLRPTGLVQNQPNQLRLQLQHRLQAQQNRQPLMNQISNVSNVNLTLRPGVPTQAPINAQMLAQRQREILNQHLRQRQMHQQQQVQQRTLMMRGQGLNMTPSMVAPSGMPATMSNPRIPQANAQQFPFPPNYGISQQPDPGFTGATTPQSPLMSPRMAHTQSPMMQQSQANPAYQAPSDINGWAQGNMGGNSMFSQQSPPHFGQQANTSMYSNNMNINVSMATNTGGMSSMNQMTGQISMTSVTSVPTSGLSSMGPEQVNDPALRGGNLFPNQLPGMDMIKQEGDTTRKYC

Compound	inhibition [1]	inhibition [2]
Cc1cc(C)n(CCC(=O)N/N=C/c2c(O)ccc3ccccc23)n1	5.98%	17.2%
COc1ccc(/C=C2\SC(=S)N(CCCC(=O)Nc3ccc(O)cc3)C2=O)cc1	52.4% (active)	35.3%
O=C(CCc1nnc(C2CCCCC2)o1)N1CCC(Oc2cccnc2)CC1	1.02%	4.42%
COc1cccc(NC(=O)Nc2nnc(CC(=O)NCc3ccccc3)s2)c1	-17.5%	24.5%
COc1cc(Cn2c3ccc(NC(=O)CC(C)c4ccccc4)cc3c(=O)n2C)ccc1F (stereo unspecified)	-0.16%	2.27%
O=C(Nc1nc2cc3c(cc2s1)OCO3)C1=COCCO1	26.7%	70.3% (active)
CCCCCc1ccc(-c2ccc(/C=C/C(=O)O)cc2)nc1	-23.1%	60.2% (active)
CCn1c(Cl)c(C=O)s/c1=N\S(=O)(=O)c1ccccc1	59.6% (active)	16%
COC(=O)c1ccc(Sc2nnnn2-c2ccccc2)c([N+](=O)[O-])c1	20.1%	48.2% (active)
CCOc1ccc(-c2cc(CCCC(=O)NCCCOC)no2)cc1	38.5% (active)	52% (active)
Clc1cccc(-c2nc(-c3ccccn3)no2)c1	-11%	7.62%
CCCCC(=O)NC(c1ccccc1OC)c1ccc2cccnc2c1O (stereo unspecified)	-16.1%	28.1%
CN(c1ccc(F)cc1)S(=O)(=O)c1ccc(Cl)c(C(=O)Nc2ccncc2)c1	-3.83%	26.5%
Cn1cc(S(=O)(=O)Nc2ccc3c(c2)OCCO3)cn1	-16%	32.5%
CCn1nc(NS(=O)(=O)c2ccc([N+](=O)[O-])cc2)c2cc3ccc(C)cc3nc21	10.1%	-26.1%
CC(Oc1ccc(Cl)cc1Cl)C(=O)NCCCn1ccnc1 (stereo unspecified)	-8.12%	-15.5%
CCS(=O)(=O)c1ncc(Cl)c(C(=O)Nc2ccc(S(=O)(=O)N3CCC(C)CC3)cc2)n1	89.9% (active)	86.7% (active)
Cc1ccc(NCC(=O)Nc2cccc(F)c2)cc1S(=O)(=O)N1CCCCCC1	15.9%	3.72%
Cc1ccc(Cl)cc1N1CCN(C(=O)CCS(=O)(=O)c2ccc3c(c2)NC(=O)CO3)CC1	13.9%	30.1%
N=c1nc(SCCC(=O)O)ss1	14.4%	51.7% (active)
CC(C)(CN1CCC(Cc2ccccc2)CC1)NS(=O)(=O)c1ccccc1	13.9%	32.5%
Cc1ccc2sc(N(CCCN(C)C)C(=O)CN3C(=O)c4ccccc4C3=O)nc2c1C	-2.35%	3.74%
CCOC(=O)C1CCN(c2ncnc3c2cnn3-c2ccc(OC)cc2)CC1	-22.3%	39.2%
CC(C)C(=O)Nc1cccc2nsnc12	-7.28%	5.54%

Compound	inhibition [1]	inhibition [2]
CN1CCN(S(=O)(=O)c2cccc(C(=O)Nc3ccc(Br)cc3Br)c2)CC1	12.2%	12.1%
O=C(Nc1ccc2nc3n(c(=O)c2c1)CCCCC3)c1c(F)ccc([N+](=O)[O-])c1F	83% (active)	75.5% (active)
[2H]C(CCOS(N)(=O)=O)c1ccc(C(C)(C)C)cc1 (stereo unspecified)	13.7%	41.4%
COc1ccccc1/C=C/C1(C(=O)NC2CCCC2)CC(=O)N1c1ccc(F)cc1 (stereo unspecified)	19.7%	49.2% (active)
CC(C)C(=O)Nc1ccc(C(=O)NCc2cccnc2)cc1	-2.6%	33.3%
C[C@@H]1C(c2ccc(F)cc2)=NN(c2ccccc2)[C@H]1C(=O)N1CCOC1=O	-11.2%	-21.5%
COc1ccc(-n2c(-c3ccccc3)c[n+]3c2CCC3)cc1	6.63%	36%
COC(=O)c1cc(=O)n(-c2ccccc2)c(=Nc2ccccc2)s1	8.44%	24.4%
Cc1ccc(C(=O)NCc2cccc(C(F)(F)F)c2)cc1S(=O)(=O)N1CCCCC1	-7.82%	-8.4%
CCOC(=O)c1ccccc1NC(=O)Cn1c(-c2nonc2N)nc2ccccc21	-1.87%	6.09%
COc1ccc2ccc(O)c(CN3CCN(S(=O)(=O)c4cccc(C(F)(F)F)c4)CC3)c2c1	6.66%	-14%
CC(C)(C)c1ccc(-c2noc(CCC(=O)NCC3CCCO3)n2)cc1 (stereo unspecified)	42.1% (active)	67.2% (active)
CC(=C\c1ccccc1)/C=C1/SC(=S)N(CCCC(=O)O)C1=O	78.9% (active)	79.2% (active)
C[C@H]1CN([C@@H](C)CO)S(=O)(=O)c2ccc(Br)cc2O[C@H]1CN(C)Cc1ccccc1F	22.8%	16.8%
CCOc1ccc(CN(C)C(=O)CCl)cc1	30.9%	35.6%
Cc1ccc(S(=O)(=O)N2CCC(C(=O)Nc3ccc(S(=O)(=O)N4CCOCC4)cc3)CC2)cc1	8%	30.2%
CCC1CCCCN1S(=O)(=O)c1ccc(NC(=O)c2nc(S(C)(=O)=O)ncc2Cl)cc1 (stereo unspecified)	96.7% (active)	72.7% (active)
Cc1ccc(C2=[N+]([O-])C3(CCCCC3=O)N(O)C2(C)C)cc1 (stereo unspecified)	-5.08%	-2.69%
CC(C)(C)c1ccccc1NC(=O)CN1C(=O)NC2(CCCC2)C1=O	-13.7%	-9.65%
O=c1[nH]nc(Sc2ncnc3sccc23)n1CCc1ccccc1	14.9%	47.5% (active)
O=C(O)Cc1nn(Cc2ccc(Cl)cc2)c(=O)c2ccccc12	-13.4%	-30.9%
Cn1nnnc1Sc1ncnc2scc(-c3ccc(C(F)(F)F)cc3)c12	35.2%	44.4%
O=C(C1=NN[C@@H]2C(=O)N(c3cccc(C(F)(F)F)c3)C(=O)[C@H]12)c1ccc2ccccc2n1	2.15%	6.3%
CC1CCc2nc(N)c(C#N)c(-c3cccn3C)c2C1 (stereo unspecified)	15.5%	15.7%

— PubChem BioAssay
